Inhibition data for three compounds are collected here from PubChem BioAssay AID651598 (Sanford-Burnham Center for Chemical Genomics, 2012).

“And” between values parts separate entries of the source, which are not always exact repeats. Equal values may be shown once.

As a reminder, the inhibition is the change of the read-out against control, counted positive when it falls.

The target in the assay is Apelin receptor (Homo sapiens) (UniProt P35414). The experiment in a line: APJ beta-arrestin recruitment blockade alongside CXCR6 – cell-based, DiscoveRx, panel, CHO-K1, counter-screen for CXCR6 antagonist project, SAR follow-up (AID 651598). As to conditions: CHO-K1 PathHunter beta-arrestin luminescence, antagonist mode; run 6, at 80 µM (top of the series). On the technique in general: Recruitment of arrestin is a read-out of receptor activation apart from second messengers.
Apelin receptor (Homo sapiens), sequence (P35414 whole entry, looked up): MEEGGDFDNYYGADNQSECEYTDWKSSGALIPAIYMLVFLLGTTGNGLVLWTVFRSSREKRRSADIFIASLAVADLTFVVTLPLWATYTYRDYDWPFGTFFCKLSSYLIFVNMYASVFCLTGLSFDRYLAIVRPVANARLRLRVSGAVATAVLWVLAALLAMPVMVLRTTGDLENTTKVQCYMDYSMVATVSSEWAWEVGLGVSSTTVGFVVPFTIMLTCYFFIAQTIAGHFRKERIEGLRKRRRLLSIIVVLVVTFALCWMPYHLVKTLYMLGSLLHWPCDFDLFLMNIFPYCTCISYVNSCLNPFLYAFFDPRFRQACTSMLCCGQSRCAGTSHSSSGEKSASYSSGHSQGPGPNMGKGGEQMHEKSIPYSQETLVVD
As to `COc1cc(C(=O)NC2CC3CCC(C2)N3CC(=O)Nc2ccccc2)cc(OC)c1OC` (stereo not drawn), the inhibition was 10.4% and -17.1%.

Regarding `COc1cc(C(=O)NC2CCN(CC(=O)Nc3ccccc3)CC2)cc(OC)c1OC`, the inhibition is -2.93%.

`COc1cc(C(=O)NC2CC3CCCC(C2)N3CC(=O)Nc2ccccc2)cc(OC)c1OC` (stereo not drawn): the inhibition is 9.24% and -4.02% and 20.6%.
